Assay results: PubChem BioAssay
Records with an inconclusive call do not appear. Activity calls are given as the source filed them. Unless noted, the limit is not given here; nearly all actives have AC50 up to about 26 µM.

Assays:
[1] = P. berghei load reduction in hepatocytes – cell-based, HepG2, luciferase luminescence, HepG2 viability, primary screen (AID 624349; in the data active = parasite load remaining mostly below about 12%, no sharp cut-off; inactive = mostly above about 10%;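 also: 100% = mean of DMSO negative control wells on the same plate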); details: P. berghei liver stage in HepG2, luciferase luminescence, concentration not given here; parasite load remaining: stronger effect = lower value; viability: measured here: HepG2 viability without parasites
[2] = viability loss in pontine glioma line – cell-based, SU-DIPG-XVII, MIPE5.0, CellTiter-Glo, qHTS, dose response (AID 1347060); details: CellTiter-Glo ATP luminescence;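 as to AC50: cells exposed to compound for 48 hours before viability readout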
[3] = viability loss in pontine glioma line – cell-based, SU-DIPG-XIII, MIPE5.0, CellTiter-Glo, qHTS, dose response (AID 1347064; cut-off not given, nearly all actives have AC50 up to about 23 µM;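 as to AC50: cells exposed to compound for 48 hours before the viability read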); details: CellTiter-Glo ATP luminescence
[4] = viability loss in pontine glioma line – cell-based, SU-DIPG-XXV, MIPE5.0, CellTiter-Glo, qHTS, dose response (AID 1347065); details: CellTiter-Glo ATP luminescence;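 also: cells exposed to compound for 48 hours before ATP readout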
[5] = viability loss with induced miR-34 in A549 – imaging, A549 dox-inducible miR-34, nuclei and caspase counts, primary screen (AID 1347080;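 active = compounds whose cell count with miR-34 switched on is under 0.7 times the count with it off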); details: A549 miR-34 inducible, Hoechst nuclei count, 48 h
[6] = compounds altering HSF1 focus formation in cells – imaging, Selleck Cancer Library (AID 1347162; in the data active = plate-normalised HSF1 focus index below about 0.46); details: human cells, HSF1 nuclear foci imaging, at 10 µM; SSMD: measured here: HSF1 foci SSMD mean; cell count: measured here: cell number; plate-normalised HSF1 focus index: stronger effect = lower value
[7] = MELAS cybrid and Rieske KO viability enhancers – cell-based, MELAS cybrids, Rieske KO mouse fibroblasts, CellTiter-Glo, primary screen (AID 1508586;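 active = mean z-score across replicates of 1.96 or higher in either the MELAS or the Rieske mutant cell line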;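 also: z relative to plate mean and SD of compound and empty wells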); details: low glucose
[8] = JHH-DIPG-1 glioma cell viability, MIPE5.0 library, CellTiter-Glo luminescence, qHTS (AID 1347067); details: JHH-DIPG-1 glioma viability, CellTiter-Glo ATP luminescence;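 also: cells exposed to compound for 48 hours before readout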
[9] = growth inhibition of DIPG cells – cell-based, MIPE5.0 library, qHTS (AID 1347068; cut-off not given, nearly all actives have IC50 up to about 30 µM;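 as to IC50: cells exposed to compound for 48 hours before viability readout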); details: SU-DIPG-XXV viability
[10] = chitosan synthesis blockers in C. neoformans – flow cytometry, Cibacron Brilliant Red staining (AID 1347148; call rule not given here;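 also: compound exposure lasted three days at 37 degrees C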); details: Cryptococcus neoformans chitosan, stronger effect = lower value; at 10 µM unless noted
[11] = stronger effect = lower value, cell number ratio, induced over uninduced
[12] = measured here: relative caspase fold change +Dox/-Dox
[13] = measured here: total cells with miR-34 induction, stronger effect = lower value
[14] = measured here: total cells without miR-34 induction
[15] = MELAS cybrid survival, CellTiter-Glo 48 h, stronger effect = higher value
[16] = Rieske KO mouse fibroblast survival, CellTiter-Glo 72 h

**Q.** Which results are given for `COc1ccc(CNC(=O)Nc2ncc([N+](=O)[O-])s2)cc1`?
**A.** parasite load remaining [1]: 31.3% (inactive); viability [1]: 94.6%; AC50 [2]: 18.6 µM (active); AC50 [3]: 20.9 µM (active); AC50 [4]: 20.9 µM (active); fold change [5, 11]: 1.06 (inactive); fold change [5, 12]: 0.577; cell count [5, 13]: 5600; cell count [5, 14]: 5270; SSMD [6]: 1.38; cell count [6]: 7050; plate-normalised HSF1 focus index [6]: 1.08 (inactive); z-score [7, 15]: -0.43 (inactive); z-score [7, 16]: -0.202

**Q.** Which results are given for `CCOc1ccccc1N=Nc1c(C)[nH]n(-c2nc(-c3ccccc3)cs2)c1=O`?
**A.** outcome [2]: inactive; outcome [3]: inactive; outcome [8]: inactive; outcome [9]: inactive

**Q.** With `CS(=O)(=O)c1ccc([C@@H](CC2CCCC2)C(=O)Nc2nccs2)cc1` as the compound, how does the outcome [2] read?
**A.** Its outcome is “inactive”.

**Q.** And the outcome [3]?
**A.** Its outcome is “inactive”.

**Q.** What about the outcome [8] of the same compound?
**A.** Its outcome is “inactive”.

**Q.** And the IC50 [9]?
**A.** The IC50 was 13.2 µM (active).

**Q.** What does the source list for `CONC(=O)Nc1ccc(-c2sc3c(c2CN(C)Cc2ccccc2)c(=O)n(-c2ccccc2)c(=O)n3Cc2c(F)cccc2F)cc1`?
**A.** outcome [2]: inactive; outcome [3]: inactive; outcome [9]: inactive

**Q.** Which outcome [2] does the source give for `CC(C)NC(=O)N1CC[C@H](N=C2Nc3cc(F)ccc3N(CC(F)F)c3ccc(Cl)cc32)C1` here?
**A.** Its outcome is “inactive”.

**Q.** What about the outcome [3] of the same compound?
**A.** The outcome was “inactive”.

**Q.** What about the outcome [8] of the same compound?
**A.** Its outcome is “inactive”.

**Q.** And the outcome [9]?
**A.** The outcome was “inactive”.

**Q.** What does the source list for `O=C(Nc1cccc(C(F)(F)F)c1)Nc1cc(S(=O)(=O)NC2CC2)ccc1-c1ccsc1`?
**A.** outcome [2]: inactive; outcome [3]: inactive; outcome [8]: inactive; outcome [9]: inactive; fold change [5, 11]: 0.892 (inactive); fold change [5, 12]: 0.311; cell count [5, 13]: 6420; cell count [5, 14]: 7200; z-score [7, 15]: -0.374 (inactive); z-score [7, 16]: -0.851

**Q.** Which outcome [2] does the source give for `Cc1cccc(-c2[nH]ncc2-c2ccc(F)c(-c3cnn(CCO)c3)c2)n1` here?
**A.** Its outcome is “inactive”.

**Q.** What about the outcome [3] of the same compound?
**A.** Its outcome is “inactive”.

**Q.** What about the IC50 [9] of the same compound?
**A.** Its IC50 is 26.3 µM (active).

**Q.** Which AC50 [2] does the source give for `CC(C)Oc1ccc(-c2nc(-c3cccc4c3CC[C@@H]4NCCO)no2)cc1C#N` here?
**A.** The AC50 was 20.9 µM (active).

**Q.** And the AC50 [4]?
**A.** The AC50 was 16.6 µM (active).

**Q.** With `CN(C)c1cccc(-c2c3c(=O)n(-c4ccccc4Cl)[nH]c3cc(=O)n2C)c1` as the compound, how does the outcome [2] read?
**A.** Its outcome is “inactive”.

**Q.** And the outcome [3]?
**A.** The outcome was “inactive”.

**Q.** And the outcome [8]?
**A.** Its outcome is “inactive”.

**Q.** What about the outcome [9] of the same compound?
**A.** The outcome was “inactive”.

**Q.** What does the source list for `CS(=O)(=O)Nc1cc2occ(NC=O)c(=O)c2cc1Oc1ccccc1`?
**A.** outcome [2]: inactive; outcome [3]: inactive; outcome [8]: inactive; outcome [9]: inactive

**Q.** What does the source list for `Cc1noc(-c2ccc(-c3ccc(C4(C(=O)O)CC4)cc3)cc2)c1NC(=O)O[C@H](C)c1ccccc1`?
**A.** AC50 [2]: 23.5 µM (active); AC50 [4]: 23.5 µM (active)

**Q.** With `CC#Cc1cncc(-c2ccc3c(c2)[C@@]2(N=C(C)C(N)=N2)C2(CCC(OC)CC2)C3)c1` (stereo not given in full) as the compound, how does the outcome [2] read?
**A.** Its outcome is “inactive”.

**Q.** What about the outcome [3] of the same compound?
**A.** The outcome was “inactive”.

**Q.** What about the outcome [9] of the same compound?
**A.** Its outcome is “inactive”.

**Q.** With `CNC(=O)[C@H](Cc1c[nH]c2ccccc12)NC(=O)[C@@H](CC(=O)NO)CC(C)C` as the compound, how does the outcome [2] read?
**A.** The outcome was “inactive”.

**Q.** What about the outcome [3] of the same compound?
**A.** The outcome was “inactive”.

**Q.** What about the outcome [8] of the same compound?
**A.** Its outcome is “inactive”.

**Q.** And the outcome [9]?
**A.** The outcome was “inactive”.

**Q.** And the fold change [5, 11]?
**A.** The fold change was 1.03 (inactive).

**Q.** And the fold change [5, 12]?
**A.** Its fold change is 0.925.

**Q.** And the cell count [5, 13]?
**A.** The cell count was 4790.

**Q.** What about the cell count [5, 14] of the same compound?
**A.** The cell count was 4630.

**Q.** And the fold fluorescence [10]?
**A.** The fold fluorescence was 4.97 [at 128.7 µM] (inactive).

**Q.** Which results are given for `CCN(c1cc(C#CCN2CCOCC2)cc(C(=O)NCc2c(C)cc(C)[nH]c2=O)c1C)C1CCC(N(C)CCOC)CC1` (stereo not given)?
**A.** outcome [2]: inactive; outcome [3]: inactive; outcome [8]: inactive; outcome [9]: inactive
